# From PubChem BioAssay
# SF1 inhibitor = inhibitors of human nuclear receptor SF-1 | Q13285 | CHO-K1 Gal4-SF-1 LBD luciferase reporter | inhibition, % at 10 µM | hit rate 0.55% among 65,000 | AID 525;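 active means inhibition above the mean inhibition of all tested compounds plus 3 SD, cut at about 48% in these data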;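 further: 0% = SF-1 transfected cells with DMSO and 100% = mock-transfected cells lacking SF-1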
# Target sequence (Q13285 whole entry, looked up, the tested form may be a part): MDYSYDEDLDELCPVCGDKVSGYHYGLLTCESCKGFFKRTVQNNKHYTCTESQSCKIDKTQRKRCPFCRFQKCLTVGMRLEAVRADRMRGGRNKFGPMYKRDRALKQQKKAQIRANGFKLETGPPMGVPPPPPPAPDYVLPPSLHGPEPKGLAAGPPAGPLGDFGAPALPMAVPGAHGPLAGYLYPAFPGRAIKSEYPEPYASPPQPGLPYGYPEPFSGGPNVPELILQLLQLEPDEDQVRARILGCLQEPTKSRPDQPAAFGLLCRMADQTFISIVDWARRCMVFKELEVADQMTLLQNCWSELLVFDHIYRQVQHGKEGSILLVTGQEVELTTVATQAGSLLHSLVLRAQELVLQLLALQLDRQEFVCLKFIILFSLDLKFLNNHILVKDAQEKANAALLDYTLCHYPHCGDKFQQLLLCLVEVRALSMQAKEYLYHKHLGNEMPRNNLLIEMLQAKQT
# * = called active by the depositor. This excerpt belongs to a sample that is enriched for hits.
SMILES,SF1 inhibitor
CC[C@H]1OC(=O)C[C@@H](O)[C@H](C)[C@@H](O[C@@H]2O[C@H](C)C[C@H](N(C)C)[C@H]2O)[C@@H](CC=O)C[C@@H](C)C(=O)C=C[C@]2(C)O[C@H]2[C@@H]1C,9
CCOC(=O)N1CCN(C(=O)CN2C(=O)CC(C)(C)S(=O)(=O)c3ccccc32)CC1,-4
Oc1c(CN2CCOCC2)cc(COCc2ccccc2)c2cccnc12,73*
COc1cc(NC(=O)N[C@H](C(=O)O)C(C)C)cc(OC)c1,-17
Cc1cccc(CN2CCC(CNC(=O)C3CCCN(S(=O)(=O)c4cnc[nH]4)C3)CC2)c1 (stereo not drawn),-3
c1ccc(Nc2nc3ccccc3[nH]2)nc1,-55
CC1CN(c2nc(-c3ccccc3)nc3ccccc23)CC(C)O1 (stereo not drawn),25
CCOc1ccc(-c2nc(CSCC(=O)NCc3ccco3)c(C)o2)cc1,94*
O=S(=O)(c1ccc(Cl)s1)N1CCN(C/C=C/c2ccccc2)CC1,1
C/C=C(\C)CN1CCc2cc(OC)c(OC)cc2C1,11
CSC1=C(C#N)C(c2ccc(Cl)cc2)C2=C(CC(C)(C)CC2=O)N1 (stereo not drawn),52*
c1ccc(Cn2c(-c3ccco3)nc3nc4ccccc4nc32)cc1,-82
COC(=O)c1ccc(CSc2nc(C)nc3sc(C)c(C)c23)o1,16
CCOC(=O)C1CCN(Cc2ccc(O)c3ncccc23)CC1,77*
CC(C(=O)NC1CCCC1)N(C(=O)c1snc(C(N)=O)c1N)c1ccc2c(c1)OCCO2 (stereo not drawn),-7
O=C(Nc1ccc2c(c1)OCO2)c1c(Cl)nc2sccn12,-66
COc1ccc2nc(NC(=O)c3ccc(-n4nc(C)cc4C)cc3)sc2c1,15
O=C(OCC#CCSc1nc2ccccc2o1)c1ccco1,-24
C=CCOC(=O)c1[nH]c2c(c1C)C(=O)CC(c1cc(OC)c(OC)c(OC)c1)C2 (stereo not drawn),52*
CCOc1cccc(C(=O)Nc2cccc(-c3nnc(-c4ccc(C)cc4)o3)c2)c1,11
CCc1nnc2c3cnn(-c4ccc(C)c(C)c4)c3ncn12,-58
Cc1ccc(N=Cc2ccc[nH]2)c(O)c1,-9
O=c1[nH]c2c(s1)C=Nc1ccccc1N2,-14
O=C(COc1ccc(-c2ccccc2)cc1)N1CCN(C(=O)c2cccnc2)CC1,-16
COc1ccc(-c2cc3nc4n(c(=O)c3s2)CCOC4)cc1,56*
SMILES,SF1 inhibitor
CCOc1ccc(Nc2cc(C)nc(-n3nc(C)cc3C)n2)cc1,65*
c1ccc(-c2cn3c4c(sc3n2)CCCC4)cc1,73*
CC(=O)/C=C(\C)Nc1ccc(-c2cnc(-c3ccccc3)o2)cc1,-57
CC(=O)Nc1ccc(-c2nc3c(C)cccc3[nH]2)cc1,-99
Oc1c(CN2CCN(c3ccccn3)CC2)cc(Cl)c2cccnc12,67*
O=C(c1cccs1)N1CCn2c1nc1ccccc12,-53
Cc1cccc2[nH]c(-c3ccc(NC(=O)c4ccco4)cc3)nc12,-74
NC(=O)c1c(NC(=O)Cc2cccs2)sc2c1CCC2,-51
COc1ccccc1NC(=O)c1cnc2n(c1=O)CCS2,-29
CCOC(=O)c1cnc(-n2nc(C)cc2C)nc1NC1CCCCC1,87*
Cc1ccc(N2C(N)=NC(N)=NC23CCCC3)c(C)c1,-13
COc1ccc(-c2noc(-c3ccco3)n2)cc1OC,-50
CC(CCc1ccccc1)NC(=O)c1cc2sccc2n1C (stereo not drawn),4
CCOc1ccc2nc(N3CCCCCC3)sc2c1,-58
Cc1cc(C(=O)CSc2nc3ccccc3[nH]2)c(C)n1C,-61
CCOC(=O)C(C(=O)OCC)C(=O)c1cc(OC)c(OC)c(OC)c1,-1
CCCc1nnc(NC(=O)CN2C(=O)C3C4C=CC(C4)C3C2=O)s1 (stereo not drawn),-18
COc1ccc(CC(=O)Nc2cccc(-c3nnc(-c4cccc(C)c4)o3)c2)cc1OC,93*
CCN(CC)C(=O)Oc1ccccc1NC(C)=O,20
CCn1cnc2c1c(=O)n(CC(=O)Nc1cc(C)on1)c(=O)n2Cc1ccccc1,0
CC(C)OC(=O)c1ccc(NC(=O)C2C3CC4OC(=O)C2C4C3)cc1 (stereo not drawn),-56
O=C(Cn1nc(Cc2ccncc2)c2ccccc2c1=O)N1CCc2ccccc2C1,12
c1ccc(-c2nc(NCc3ccco3)c3ccccc3n2)nc1,76*
Brc1ccc(-c2nc(-c3ccccc3)no2)o1,-63
O[C@@H]1C2CCCC1[C@]1(O)CCCCC1C2 (stereo partly drawn),12
SMILES,SF1 inhibitor
O=C(NCc1ccco1)c1cc(-c2cccs2)on1,-28
COC(=O)c1c(C)[nH]c(C(=O)OCc2ccc(F)cc2)c1C,-60
CCOc1ccc2[nH]c(S(=O)(=O)CC)nc2c1Cl,-9
CCn1cc(Br)c(C(=O)Nc2cccc(SC)c2)n1,-50
Cc1cc(NO)nc(-c2ccc(Br)cc2)n1,-64
O=C(c1cccs1)c1cn(CC(=O)N2CCc3ccccc3C2)c2ccccc12,4
CC(=O)c1ccc(N2CCN(C(=O)c3cc4c(=O)n(C)c5ccccc5c4n3C)CC2)cc1,48
COc1cccc(-c2nnc(Nc3nc4c(F)cccc4s3)o2)c1,-51
O=C(CN1C(=O)NC2(CCCCCC2)C1=O)c1ccc2c(c1)OCCO2,-89
Cc1cccc(N2CCN(C(=O)CSCc3c(C)noc3C)CC2)c1C,50*
COc1ccc(C)cc1NC(=O)c1cc2c(CO)cnc(C)c2oc1=N,-24
CN(C)c1cccc(C(=O)NC2CCCCCC2)c1,-75
Fc1ccc(-c2nnc(-c3ccc(Cl)cc3Cl)o2)cc1,24
COc1ccccc1-c1nn2c(-c3ccco3)nnc2s1,-59
Brc1ccc(-c2cnc(-c3cccs3)o2)cc1,-52
O=C(COC(=O)c1ccc(S(=O)(=O)N2CCOCC2)cc1)NC1CCCCCC1,3
O=c1[nH]cnc2c1N1CCC2CC1,2
O=S(=O)(Cc1ccccc1)N1CCN(C/C=C/c2ccccc2)CC1,-10
O=C(CSc1nnnn1-c1ccccc1)Nc1nsc(-c2ccc(Cl)cc2)n1,88*
c1ccc(Cn2nnnc2CN2CCCC2)cc1,-4
Cc1ccc(-c2nc(-c3ccccn3)no2)cc1,92*
CCn1c2ccccc2c2cc(Nc3cc(C)nc4ncnn34)ccc21,70*
COc1cc(C2C(C#N)=C(N)Oc3cc(C)n(CC4CCCO4)c(=O)c32)cc2c1OCO2 (stereo not drawn),-5
CC(=O)c1c(C)[nH]c(C(=O)Nc2ccc(C)cn2)c1C,51*
Nc1nc(N)c2sc3nc4c(cc3c2n1)CCC4,-57
SMILES,SF1 inhibitor
O=C(Nc1cccc(-c2nc3ccccc3[nH]2)c1)c1ccco1,-28
Cc1cc(C)c2cc(C(c3nnnn3CC3CCCO3)N3CCN4CCCC4C3)c(=O)[nH]c2c1 (stereo not drawn),-1
O=S(=O)(Nc1cccc2ncccc12)c1cccs1,96*
CC(=O)N1CCN(c2ccc(Oc3nc(-c4ccccc4)nc4ccccc34)cc2)CC1,-12
Cc1cc(-n2c(C)cc(C(=O)CSc3ncnc4ccccc34)c2C)no1,71*
C/[N+]([O-])=C1\Cc2ccccc2C1=O,-13
Cc1ccc(NC(=O)Cc2nn(C)c(=O)c3ccccc23)cc1F,80*
COc1ccc(CCn2c(-c3ccco3)nc3nc4ccccc4nc32)cc1,-29
